# About 83,000 compounds went through this panel and 20% of them were active in at least one assay; those are over-represented in the sample as a whole.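 Cell lines were cultured in 96-well plates, exposed to a single compound concentration, and assessed for percent growth 48 hours later.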 Calls of active or inactive are those of the source. How the source made its calls: active means growth percent below 10; inactive means the rest.
# Columns and labels:
# Assay in all cases: NCI-60 one-dose screen, 48 h (100 = growth as untreated, 0 = no growth, -100 = all killed)
# Conditions in all cases: 10 µM unless noted
# SR leukemia = test system: SR leukemia
# RPMI-8226 leukemia = test system: RPMI-8226 leukemia
# OVCAR-8 ovarian = test system: OVCAR-8 ovarian
# OVCAR-5 ovarian = test system: OVCAR-5 ovarian
# OVCAR-4 ovarian = test system: OVCAR-4 ovarian
# SK-OV-3 ovarian = test system: SK-OV-3 ovarian
# IGROV1 ovarian = test system: IGROV1 ovarian
# OVCAR-3 ovarian = test system: OVCAR-3 ovarian
# HS 578T breast = test system: HS 578T breast
# NCI/ADR-RES ovarian = test system: NCI/ADR-RES ovarian
Compound,growth (SR leukemia),growth (RPMI-8226 leukemia),growth (OVCAR-8 ovarian),growth (OVCAR-5 ovarian),growth (OVCAR-4 ovarian),growth (SK-OV-3 ovarian),growth (IGROV1 ovarian),growth (OVCAR-3 ovarian),growth (HS 578T breast),growth (NCI/ADR-RES ovarian)
COc1ccc2c(c1)C(=O)N(C)C2C1c2c(cc3c(c2OC)OCO3)CCN1C (stereo not given),18.8% (inactive),73.8% (inactive),78.1% (inactive),67.2% (inactive),69.4% (inactive),64% (inactive),43.2% (inactive),9.03% (active),48.4% (inactive),27.9% (inactive)
NS(=O)(=O)c1cccc(Nc2nc(SCC(=O)c3ccc(F)cc3)nc3ccccc23)c1,8.61% (active),-2.61% (active),16.4% (inactive),45.1% (inactive),15.6% (inactive),38.3% (inactive),13.9% (inactive),0.387% (active),7.8% (active),26.7% (inactive)
Oc1ccc(Cl)c(Nc2nc(SCCN3CCOCC3)nc3c2cnn3CC(Cl)c2ccc(Br)cc2)c1 (stereo not given),-26.7% (active),19.2% (inactive),16.5% (inactive),50.4% (inactive),31.7% (inactive),65.8% (inactive),1.12% (active),29.9% (inactive),-15.5% (active),13.5% (inactive)
COc1ccc(N=Nc2c(N)nn3c(-c4ccc(F)cc4)ccnc23)cc1,3.18% (active),95.5% (inactive),73.1% (inactive),80% (inactive),26.1% (inactive),113% (inactive),99.9% (inactive),79.6% (inactive),107% (inactive),74.3% (inactive)
CN1CCN(C(=O)Oc2cc3c(c4ccccc24)[C@H](CCl)CN3C(=O)c2cc3cc(OCCCN4CCC4)ccc3[nH]2)[C@@H]2CSSC[C@H]21,5.86% (active),-23.6% (active),-32.4% (active),-18.1% (active),12.5% (inactive),-13.2% (active),2.74% (active),4.14% (active),-12.2% (active),-23.1% (active)
Clc1ccc(Nc2nnc(-c3c[nH]c4ccccc34)o2)cc1,49.6% (inactive),28.6% (inactive),86.1% (inactive),101% (inactive),78.6% (inactive),72.2% (inactive),47.3% (inactive),102% (inactive),82.5% (inactive),50.7% (inactive)
Nc1nc2cc(-c3ccc4ncnc(NCc5ccccc5)c4c3)ccc2o1,-44.9% (active),10.6% (inactive),2.26% (active),22.1% (inactive),-75.2% (active),-5.93% (active),-68.5% (active),-31.5% (active),-34.8% (active),2.3% (active)
CCCSc1nnc(-c2c(C)nc3sccn23)o1,120% (inactive),70.3% (inactive),98.3% (inactive),85.9% (inactive),71.9% (inactive),108% (inactive),83.8% (inactive),98.5% (inactive),79.6% (inactive),83.5% (inactive)
COC(=O)CSC1=C(C)C(=O)C(OC)=C(OC)C1=O,57% (inactive),65.6% (inactive),92.2% (inactive),110% (inactive),94.2% (inactive),100% (inactive),106% (inactive),91.8% (inactive),79.2% (inactive),96.6% (inactive)
COc1cc(/C=C/C(=O)c2cnn(-c3cc(=O)[nH]c4ccc(Br)cc34)c2C)cc(OC)c1OC,-15.2% (active),-23.7% (active),7.35% (active),-68% (active),25.6% (inactive),19.5% (inactive),-59.8% (active),-59.1% (active),54.1% (inactive),-26.8% (active)
CC1=C(C)C(=O)C(N2CCSCC2)=CC1=O,111% (inactive),72.9% (inactive),92.7% (inactive),97.2% (inactive),94.4% (inactive),105% (inactive),92.9% (inactive),101% (inactive),103% (inactive),93.7% (inactive)
N#C/C(=C/c1ccc([N+](=O)[O-])cc1)c1nnc(NC(=O)c2ccc(-n3c(=O)[nH]c4ccccc4c3=O)cc2)s1,91.6% (inactive),98.1% (inactive),93.4% (inactive),110% (inactive),95.6% (inactive),104% (inactive),98.6% (inactive),103% (inactive),101% (inactive),94.2% (inactive)
O=C1N/C(=N\c2nccs2)S/C1=C\c1ccc([N+](=O)[O-])cc1,25.5% (inactive),6.29% (active),14.3% (inactive),32.8% (inactive),12.4% (inactive),52.7% (inactive),23.6% (inactive),12.7% (inactive),20.8% (inactive),8.78% (active)
CN(CCSSCCN1CCOCC1)C(=O)Oc1cc2c(c3ccccc13)[C@H](CCl)CN2C(=O)c1cc2cc(OCCCN3CCC3)ccc2[nH]1,-26.2% (active),-28.5% (active),-15.7% (active),-36.7% (active),-28.7% (active),-27.7% (active),-22.1% (active),-46.7% (active),-16.8% (active),-30.4% (active)
CN(C)CCCc1ccc(Nc2cnn(C)c(=O)c2Cl)cc1,62.2% (inactive),102% (inactive),106% (inactive),126% (inactive),100% (inactive),131% (inactive),104% (inactive),105% (inactive),105% (inactive),109% (inactive)

# — PubChem BioAssay (NCI)
